The values below come from PubChem BioAssay AID431 (Sanford-Burnham Center for Chemical Genomics, 2006).

Among all 63,000 compounds or so, about 1,100 (1.7%) were called active. The sample holds actives, similar compounds and a random draw of the others, so the mix is not that of the screen.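 How the source made its calls: active means compounds whose percent cytotoxicity in the single-dose primary screen, scaled between solvent and toxic-drug controls, exceeds 50; inactive means the rest.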 Potency and affinity values are given separately.

The test is described as follows: viability loss of HPDE-C7K cells – cell-based, fluorescence, HTS, primary screen (AID 431).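 Further: 0% = DMSO solvent wells and 100% = doxorubicin-treated wells.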 The settings on record: HPDE-C7K KRASV12 cells, Alamar Blue viability, 48 h; at 10 µM; hits give high values. On the technique in general: Alamar Blue is a resazurin reagent that responds to reducing activity.
Consider `CCOC(=O)C1C2C=CC3(CN(Cc4cccs4)C(=O)C13)O2` (stereo not drawn), for which the cytotoxicity was 4.9% (inactive).
Regarding `Cc1nc(NCC2CCCO2)c2oc3ccccc3c2n1` (stereo not drawn), the cytotoxicity was 6.5% (inactive).
Take `CCn1cc(C(=O)NCC2CCCO2)c(=O)c2cc(S(=O)(=O)N(C)C3CCCCC3)ccc21` (stereo not drawn): the cytotoxicity is 13.1% (inactive).
As for `Cn1c(NCC(O)c2ccccc2)nc2c1c(=O)n(Cc1ccc(Cl)cc1)c(=O)n2C` (stereo not drawn), the cytotoxicity is 50.4% (active).
On to `COC(=O)c1ccc(CSc2nc3c(cnn3-c3ccc(C)c(C)c3)c(=O)[nH]2)o1`, for which the cytotoxicity is 8% (inactive).
Turning to `CCc1cccc(CC)c1N(COC)C(=O)Cn1c(CO)nc2ccccc21`, the cytotoxicity is -6.1% (inactive).
For the molecule `CCOC(=O)c1[nH]c(C)c(C(=O)c2cc(F)ccc2F)c1C`, the cytotoxicity is 70.6% (active).
For the molecule `O=C(CCC(=O)N(c1ccccc1)C(C(=O)NC1CCCC1)c1ccncc1)Nc1cccnc1` (stereo not drawn), the cytotoxicity is -0.5% (inactive).
With `Cc1cccc2cc(CN(CCCO)C(=O)Nc3ccccc3Cl)c(=O)[nH]c12`, the cytotoxicity was -2.4% (inactive).
Regarding `CCN(C(=O)c1ccc(C(C)(C)C)cc1)c1nnc(Cn2nnc3ccccc32)s1`, the cytotoxicity is 88.4% (active).
Turning to `CC1(C)Cc2c(sc3c2c(=N)n(Cc2ccco2)c(=O)n3CC(=O)Nc2ccc(Cl)cc2)CO1`, the cytotoxicity is 52.6% (active).
As for `Cc1ccc(-c2csc3nnc(SCC(=O)Nc4nsc(-c5ccccc5)n4)n23)cc1`, the figure is -0.3% (inactive).
For the molecule `CC1=C(C(=O)Nc2ccccc2)C(c2ccco2)C(C#N)=C(SCC(=O)Nc2cccc(C)c2C)N1` (stereo not drawn), the cytotoxicity was 79.6% (active).
As for `Clc1ccc(SCCn2ccnc2)cc1`, the figure is -7.6% (inactive); as for `Clc1ccccc1CSc1ncccn1`, -6% (inactive).
In the case of `Oc1ccccc1-c1nc(NCCN2CCOCC2)c2ccccc2n1`, the cytotoxicity was 59.3% (active).
For `Cc1ccc(S(=O)(=O)/C(C#N)=C/c2c(N3CCN(C)CC3)nc3ccccn3c2=O)cc1`, the cytotoxicity was -0.5% (inactive).
On to `CCCCN(CC)S(=O)(=O)N1CCC(C(=O)NCc2ccc(F)cc2)CC1`, for which the cytotoxicity is -8.2% (inactive).
In the case of `COc1ccc(-c2cc(C(=O)N3CCN(C(c4ccccc4)c4ccccc4)CC3)no2)cc1`, the cytotoxicity is 2.7% (inactive).
As for `c1ccc(-c2cc(-c3nc(-c4cccnc4)no3)c3ccccc3n2)cc1`, the figure is -19.7% (inactive); as for `CC(=O)c1ccc(NC(=O)CSc2nnc(Cn3c(=O)sc4ccccc43)n2C)cc1`, -1.4% (inactive); as for `COc1ccc(-c2noc(C)c2-c2ccc3ccccc3n2)c(O)c1`, 54.3% (active).
For the molecule `Cc1csc(=N)n1CC(=O)N1CCc2ccccc21`, the cytotoxicity was -5.1% (inactive).
In the case of `CCCCOc1ccccc1NC(=O)Cn1c(-c2nonc2N)nc2ccccc21`, the cytotoxicity is 42.3% (inactive).
For `O=C(c1cccs1)N1CCC(c2nc3c(nnn3Cc3ccccc3)c(=O)[nH]2)CC1`, the cytotoxicity is -36% (inactive).
For `O=C(Nc1ncnc2sc3c(c12)CCCCC3)c1ccco1`, the cytotoxicity was 7.3% (inactive).
Consider `c1ccc2c(c1)nc(Nc1ccc3c(c1)OCO3)c1nnnn12`, for which the cytotoxicity is -10.2% (inactive).
As for `Cc1ccc2occ(CN3CCN(c4ccccc4)CC3)c(=O)c2c1`, the cytotoxicity is -18.2% (inactive).
With `O=C(c1cc(-c2ccccc2)nc2ccccc12)N1CCN(c2ccccn2)CC1`, the cytotoxicity is 27.1% (inactive).
The same measure for `CN(c1ccccc1)S(=O)(=O)c1ccc(C(=O)Nc2nnc(-c3ccc(F)cc3)o2)cc1`: 62.8% (active); for `COc1ccc(S(=O)(=O)n2nc(OC(=O)c3ccc(C)cc3)cc2N)cc1`: -7.7% (inactive); for `Cc1nnc2ccc(N3CCN(c4cccc(C(F)(F)F)c4)CC3)nn12`: 3.9% (inactive).
Take `O=C(Nc1ccc2oc(-c3ccccc3)nc2c1)c1cccnc1`: the cytotoxicity was 34.5% (inactive).
As to `CCOC(=O)c1c(N)sc(C(=O)Nc2ccc3c(c2)OCO3)c1C`, the cytotoxicity was 19.8% (inactive).
On to `Nc1cccc(-c2nc3ccc(N)cc3s2)c1`, for which the cytotoxicity is 50.7% (active).
For `CCOCCCNS(=O)(=O)c1ccc2c(c1)OCCO2`, the cytotoxicity is 11.2% (inactive).
As for `c1ccc(Cn2ncc3c(NCc4ccco4)ncnc32)cc1`, the figure is 8.3% (inactive).
`CCCc1cc(C(=O)Cc2ccc(C(=O)OCC)o2)c(O)cc1O`: the cytotoxicity is 24.5% (inactive).
Turning to `COc1ccc(Br)cc1-c1nc(C)c(C(C)=O)n1O`, the cytotoxicity was 9.6% (inactive).
Turning to `COc1ccc(Oc2c(-c3ccc(O)cc3O)n[nH]c2C)cc1`, the cytotoxicity is 27.1% (inactive).
Consider `O=c1oc2cc(O)ccc2c2oc3cc(O)ccc3c12`, for which the cytotoxicity was 41% (inactive).
In the case of `O=C(Cn1c(=O)sc2ccccc21)NCCOc1ccccc1F`, the cytotoxicity was -11.5% (inactive).
`O=C(Cn1c(=O)oc2cc(S(=O)(=O)NCc3ccccc3)ccc21)NCc1ccco1`: the cytotoxicity is 2.7% (inactive).
As to `CNC(=O)c1ccc(N(Cc2ccccc2C)S(C)(=O)=O)cc1`, the cytotoxicity was 2.8% (inactive).
As for `O=C(COc1ccccc1)Nc1nnc(-c2ccccc2)o1`, the cytotoxicity was -10.7% (inactive).
In the case of `CCOC(=O)C1CCCN(C(=O)c2cccs2)C1` (stereo not drawn), the cytotoxicity is 2.4% (inactive).
On to `COCCNC(=O)c1cc(-c2ccc(Cl)c(Cl)c2)on1`, for which the cytotoxicity was -9.5% (inactive).
Take `CCn1c(NC2CCCCC2)nc2ccccc21`: the cytotoxicity was 15.1% (inactive).
For the molecule `O=C(c1ccc(Cl)cc1)N1CCCOC1`, the cytotoxicity was 0.8% (inactive).
`Cn1c(CNC(=O)Cc2ccc3c(c2)OCO3)nnc1SCc1ccccc1`: the cytotoxicity is -39.1% (inactive).
`CN1CCN(C2=C(Cl)C(=O)N(C3CCCCC3)C2=O)CC1`: the cytotoxicity was 3% (inactive).
Turning to `COc1ccccc1Oc1cc(C#N)c(C#N)cc1-n1nnc2ccccc21`, the cytotoxicity is -24.3% (inactive).
In the case of `CCOC(=O)c1ccccc1NC(=O)c1ccccc1SC`, the cytotoxicity was 21.6% (inactive).
For `CC(=O)Nc1cccc(NC(=O)c2ccco2)c1`, the cytotoxicity is -14% (inactive).
Regarding `COc1ccc(NC(=O)C2CCCN(S(=O)(=O)c3cnc[nH]3)C2)cc1` (stereo not drawn), the cytotoxicity is -5.3% (inactive).
For the molecule `CCOc1ccc(-c2nnn(CC(=O)Nc3ccccc3OC)n2)cc1OCC`, the cytotoxicity was -3.2% (inactive).
As to `CCN(CC)CCOc1ncnc2c1oc1ccccc12`, the cytotoxicity is -9.3% (inactive).
With `CC1CCN(C(=O)CSc2nc(N)cc(N)n2)CC1`, the cytotoxicity is -11.1% (inactive).
Regarding `CC1(C)Cc2c(c(N3CCOCC3)nc3sc(C(=O)N4CCCCC4)c(N)c23)CO1`, the cytotoxicity is -5.9% (inactive).
The same measure for `COc1ccc(CC(=O)N2CCNC2=O)cc1`: -17.1% (inactive).
For the molecule `COc1ccc(-c2nc3c(c(SCC(=O)N4CCOCC4)n2)COC(C)(C)C3)cc1`, the cytotoxicity is 52.7% (active).
For the molecule `CS(=O)(=O)c1ccc2nc(NC(=O)c3cccs3)sc2c1`, the cytotoxicity is 3% (inactive).
As to `COc1ccc(Oc2cn[nH]c2-c2ccc(O)cc2O)cc1`, the cytotoxicity was 24.9% (inactive).
The same measure for `CC(=O)N1CCc2c(sc(NC(=O)CN3C(=O)CCC3=O)c2C(N)=O)C1`: 0.3% (inactive).
Regarding `COc1ccccc1NC(=O)CN1CCC(n2nnc3cc(F)ccc32)CC1`, the cytotoxicity is -3.1% (inactive).
As to `COCCn1c(-c2ccc(Cl)cc2)cnc1SCC(=O)NCc1cccs1`, the cytotoxicity was -6.5% (inactive).
`O=C(CSc1nc2ccccc2c(=O)n1Cc1ccco1)NCc1ccco1`: the cytotoxicity was -11.8% (inactive).
`CCOC(=O)C1=C(CSc2nc(-c3ccncc3)ccc2C#N)OC(N)=C(C#N)C1c1cccnc1` (stereo not drawn): the cytotoxicity was 20% (inactive).
Turning to `Cc1ccc2oc(-c3ccc(NC(=O)c4cccnc4)cc3)nc2c1`, the cytotoxicity was 56.9% (active).
Consider `COc1ccc(-n2ncc3c(N4CCN(c5cc(C)ccc5C)CC4)ncnc32)cc1`, for which the cytotoxicity is 15.6% (inactive).
As to `Cn1c(=O)c2c(SCC(=O)N3CCC(Cc4ccccc4)CC3)nc(C3CC3)nc2n(C)c1=O`, the cytotoxicity was 4% (inactive).
For `Cc1ccc2c(c1)c1c3n2CCN(C(=O)CN2CCN(C)CC2)C3CCC1` (stereo not drawn), the cytotoxicity was 42.5% (inactive).
As for `O=C(CN1CCN(c2ccccc2)CC1)Nc1cccc(C(F)(F)F)c1`, the figure is 4.9% (inactive).
Turning to `O=C(Nc1nc2ccccc2n1CCN1CCCC1)c1ccc(Cl)cc1`, the cytotoxicity was 62.1% (active).
As for `COc1ccccc1N1CCN(C(=O)C2CCN(S(=O)(=O)c3ccc(Cl)cc3)CC2)CC1`, the cytotoxicity was -11.9% (inactive).
Take `CCOC(=O)Cn1c(CN2CC(C)OC(C)C2)nc2c1c(=O)n(C)c(=O)n2C` (stereo not drawn): the cytotoxicity was -2.5% (inactive).
As to `Cc1ccc(C(=O)CSC2=C(C#N)C(c3ccco3)CC(=O)N2)c(C)c1` (stereo not drawn), the cytotoxicity is 5% (inactive).
Regarding `COc1cccc(-c2cnc(NCc3cc(Cl)ccc3O)n2C)c1`, the cytotoxicity is -7.2% (inactive).
The same measure for `CCN(CC)c1ccc2c(c1)OC(N)=C(C#N)C2c1cccnc1` (stereo not drawn): 70.8% (active); for `COc1cc(-c2nnc(-c3ccc(S(=O)(=O)c4ccccc4)cc3)o2)cc(OC)c1OC`: -1.1% (inactive); for `COc1cc(NC(=O)CCCC(=O)OCC(F)(F)C(F)F)nc(OC)n1`: -2.6% (inactive).
For the molecule `CCCCOc1cc(C)nc(NCc2ccccc2)n1`, the cytotoxicity was -11.6% (inactive).
The same measure for `Cc1cc(N2CCN(C(=O)c3ccco3)CC2)n2nc(C)c(-c3ccc(Cl)cc3)c2n1`: 12.8% (inactive).
`CCOC(=O)N1CCN(c2nc(C)c3c(n2)CC(C)CC3=O)CC1` (stereo not drawn): the cytotoxicity was -14.7% (inactive).
In the case of `COc1ccc(S(=O)(=O)Cc2ccc(C(=O)NCCCN(C)c3ccccc3)o2)cc1`, the cytotoxicity is 2.5% (inactive).
As to `Cc1ccc(-c2nnn(CC(=O)N(Cc3cccs3)C(C(=O)NC3CCCC3)c3ccco3)n2)o1` (stereo not drawn), the cytotoxicity was 66.5% (active).
As to `O=C(CN1CCN(Cc2ccccc2Cl)C1=O)N1CCCCCC1`, the cytotoxicity was -10.9% (inactive).
In the case of `CCc1ccc2c(c1)C(C)=CC(C)(C)N2`, the cytotoxicity is -4.3% (inactive).
On to `O=C1c2cccnc2C(O)N1Cc1cccs1` (stereo not drawn), for which the cytotoxicity is -24.1% (inactive).
In the case of `CC(=O)OCCOc1nc(N(C)C)nc(N(C)C)n1`, the cytotoxicity is -13.1% (inactive).
As for `O=C(O)c1cc(-c2ccccc2)nc2ccccc12`, the figure is 2% (inactive); as for `O=c1[nH]nc2c3ccccc3cnn12`, -22% (inactive).
As to `CCn1c(SCC(=O)Nc2ccc(N3CCOCC3)c(Cl)c2)nnc1-c1ccc(N)cc1`, the cytotoxicity was 3.4% (inactive).
The same measure for `CSc1nc(N)nc(SCC(=O)C23CC4CC(CC(C4)C2)C3)c1C#N`: 76.6% (active); for `CCOC(=O)c1nc2ccccc2s1`: -9.2% (inactive); for `COc1ccc(OC)c(NC(=O)c2cc3ccccc3o2)c1`: -12.4% (inactive).
In the case of `COc1ccc(CNC(=O)C(C#N)c2nc3ccccc3nc2N2CCN(C)CC2)cc1` (stereo not drawn), the cytotoxicity is 76.5% (active).
For the molecule `CC(=O)c1cccc(NC(=O)c2cc(C(C)C)on2)c1`, the cytotoxicity is -17.2% (inactive).
In the case of `Cc1cc2n(n1)C(c1ccccc1Cl)Nc1ccccc1-2` (stereo not drawn), the cytotoxicity was 18.6% (inactive).
With `CCn1c(SCC(=O)Nc2ccc(S(=O)(=O)Nc3ccccn3)cc2)nnc1-c1ccncc1`, the cytotoxicity is -0.6% (inactive).
The same measure for `COc1ccc(-c2cc(C(=O)N3CCN(c4ccccn4)CC3)c3ccccc3n2)cc1`: 5.9% (inactive).
With `Cc1cccc(S(=O)(=O)C(C#N)c2nc3ccccc3nc2N2CC(C)OC(C)C2)c1` (stereo not drawn), the cytotoxicity was 7.7% (inactive).
As to `Cc1sc(NC(=O)c2ccco2)c(C(c2ccncc2)N2CCOCC2)c1C` (stereo not drawn), the cytotoxicity is -8.8% (inactive).
